Assay outcomes from PubChem BioAssay.
Sfp PPTase inh: Sfp phosphopantetheinyl transferase inhibition; 310,000 tested, 3.5% active; AID 1490; Q9F4F7; Potency, µM, without a hit: largest response in the series, negative = inhibition, most hits filed as inhibitors; Biochemical Sfp PPTase activity, qHTS;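 also: the enzyme is Sfp with the accession as filed and its product quenches rhodamine fluorescence; 0% = enzyme reaction without inhibitor and -100% = no enzyme wells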
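Fluorescence-quenching assay with 15 nM Sfp, 5 uM rhodamine-CoA and 12.5 uM BHQ-2-labelled ybbR peptide in pH 7.6 Hepes/MgCl2 buffer. Enzyme was pre-incubated with compound for 15 min at room temperature. Rate was taken from the 30-min fluorescence change (525/598 nm).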
JMJD2A Tudor inh: JMJD2A Tudor domain (human) inhibition; O75164; Potency, µM (series often up to 114 µM), for inactives: at the highest dose activity change, negative = inhibition, actives largely listed as inhibitors; AlphaScreen JMJD2A-Tudor / H3K4me3 peptide binding; 390,000 tested, 4.4% active; also: % is scaled to controls: 0 for no effect and ±100 for the full control effect; nearly all actives have a fitted effect of over 50% in size
HP1b chromo inh: HP1-beta chromodomain-methylated histone interaction inhibition. AlphaScreen HP1-beta / biotin-H3K9me3 peptide binding. AID 540317. Potency, µM (highest dose often 114 µM), for inactives: at the top dose activity change, negative = inhibition, hits mostly inhibitors. 390,000 tested, 0.56% active; also: nearly all actives have a fitted effect of over 70% in size
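AlphaScreen: HP1-beta (50 nM) preformed 30 min with biotin-H3(1-18)K9me3 peptide (50 nM) in PBS pH 7.4, 0.01% Tween-20. Compound added for 30 min at RT, then streptavidin donor/nickel chelate acceptor beads (10 ug/mL) for 30 min.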
BAZ2B block: blocks human BAZ2B | 360,000 tested, 4.4% active | Potency, µM (top dose mostly 114 µM), for inactives: at the top dose activity change, negative = inhibition, actives largely listed as inhibitors | Q9UIF8 | AlphaScreen BAZ2B-H3K14Ac peptide displacement | AID 504333; also: % is scaled to controls: 0 for no effect and ±100 for the full control effect; nearly all actives have a fitted effect of over 60% in size
Target sequence (Q9UIF8 whole entry, looked up): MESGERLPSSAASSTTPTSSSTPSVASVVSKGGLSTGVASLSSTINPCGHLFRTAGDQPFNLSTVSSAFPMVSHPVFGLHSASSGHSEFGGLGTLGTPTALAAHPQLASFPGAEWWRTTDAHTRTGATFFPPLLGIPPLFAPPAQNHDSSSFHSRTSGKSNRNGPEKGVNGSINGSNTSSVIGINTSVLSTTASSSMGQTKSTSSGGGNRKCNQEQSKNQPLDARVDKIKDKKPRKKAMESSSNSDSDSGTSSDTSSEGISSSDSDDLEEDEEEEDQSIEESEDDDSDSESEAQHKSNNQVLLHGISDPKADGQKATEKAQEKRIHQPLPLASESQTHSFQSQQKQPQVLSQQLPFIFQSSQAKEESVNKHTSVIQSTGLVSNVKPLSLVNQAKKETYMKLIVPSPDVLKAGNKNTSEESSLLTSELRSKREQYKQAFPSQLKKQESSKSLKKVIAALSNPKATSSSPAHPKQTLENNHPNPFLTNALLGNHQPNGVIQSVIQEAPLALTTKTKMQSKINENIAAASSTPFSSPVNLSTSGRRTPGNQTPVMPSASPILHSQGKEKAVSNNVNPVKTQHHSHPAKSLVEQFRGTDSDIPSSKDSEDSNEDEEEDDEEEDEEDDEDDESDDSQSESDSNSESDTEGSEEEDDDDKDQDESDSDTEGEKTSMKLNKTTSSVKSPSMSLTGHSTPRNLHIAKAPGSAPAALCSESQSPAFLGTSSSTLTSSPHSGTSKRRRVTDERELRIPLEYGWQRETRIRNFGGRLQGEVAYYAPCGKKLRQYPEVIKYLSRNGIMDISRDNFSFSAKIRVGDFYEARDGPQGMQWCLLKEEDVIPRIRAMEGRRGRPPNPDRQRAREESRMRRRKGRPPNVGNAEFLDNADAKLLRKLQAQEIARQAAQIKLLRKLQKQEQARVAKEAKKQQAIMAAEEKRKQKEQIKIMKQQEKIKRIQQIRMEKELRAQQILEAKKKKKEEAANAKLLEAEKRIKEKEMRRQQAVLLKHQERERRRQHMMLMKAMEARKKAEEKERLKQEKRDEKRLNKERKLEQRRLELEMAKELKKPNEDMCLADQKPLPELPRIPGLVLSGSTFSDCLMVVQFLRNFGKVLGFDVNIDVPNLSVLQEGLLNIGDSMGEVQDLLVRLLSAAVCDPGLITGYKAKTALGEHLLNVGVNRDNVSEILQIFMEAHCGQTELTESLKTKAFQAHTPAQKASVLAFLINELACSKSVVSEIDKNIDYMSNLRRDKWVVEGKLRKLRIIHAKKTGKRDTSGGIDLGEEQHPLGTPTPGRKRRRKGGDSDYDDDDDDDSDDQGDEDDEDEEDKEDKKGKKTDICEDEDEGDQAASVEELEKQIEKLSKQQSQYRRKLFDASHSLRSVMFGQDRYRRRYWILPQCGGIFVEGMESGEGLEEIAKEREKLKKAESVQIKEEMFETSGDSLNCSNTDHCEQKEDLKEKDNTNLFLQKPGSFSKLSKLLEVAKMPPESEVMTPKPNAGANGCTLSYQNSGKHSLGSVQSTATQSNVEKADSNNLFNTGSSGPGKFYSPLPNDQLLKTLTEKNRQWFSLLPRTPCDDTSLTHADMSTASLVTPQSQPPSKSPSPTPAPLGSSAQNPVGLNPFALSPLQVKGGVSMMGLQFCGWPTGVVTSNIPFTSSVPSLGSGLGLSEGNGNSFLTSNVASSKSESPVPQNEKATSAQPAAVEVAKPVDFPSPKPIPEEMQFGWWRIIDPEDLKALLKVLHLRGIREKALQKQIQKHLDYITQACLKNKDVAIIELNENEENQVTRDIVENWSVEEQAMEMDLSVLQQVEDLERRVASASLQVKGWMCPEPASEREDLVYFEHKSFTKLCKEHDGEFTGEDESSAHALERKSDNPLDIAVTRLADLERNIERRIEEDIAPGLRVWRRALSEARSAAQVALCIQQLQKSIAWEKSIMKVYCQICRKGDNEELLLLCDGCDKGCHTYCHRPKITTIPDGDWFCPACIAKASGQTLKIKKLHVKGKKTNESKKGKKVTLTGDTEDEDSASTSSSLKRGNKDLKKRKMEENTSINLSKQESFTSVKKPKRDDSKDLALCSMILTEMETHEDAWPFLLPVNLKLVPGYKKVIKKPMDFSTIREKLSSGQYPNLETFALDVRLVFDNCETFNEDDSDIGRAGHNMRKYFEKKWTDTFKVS
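BAZ2B 50 nM plus b-H3(5-23)K14Ac 50 nM, PBS pH 7.4/0.01% Tween-20, 30 min RT; compound added (max 110 uM), 30 min RT; streptavidin donor/Ni-chelate acceptor beads 10 ug/mL final, 20 min dark; AlphaScreen read.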
G9a inh: blocks human histone lysine methyltransferase G9a; Q96KQ7; G9a H3K9 monomethylation, AlphaScreen, 2 h; Potency, µM (doses to about 102 µM), without a hit: top-dose activity, negative = inhibition, actives largely listed as inhibitors; 350,000 tested, 8.8% active; AID 504332; also: % is scaled to controls: 0 for no effect and ±100 for the full control effect; nearly all actives have a fitted effect of over 75% in size
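AlphaScreen detection with an anti-monomethyl H3K9 antibody quantified product after a 2 h room-temperature reaction containing 500 nM biotinylated H3K9 peptide, 20 µM SAM and 20 nM enzyme, which had been preincubated 15 min with compound.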
Active calls of the source: *; ? = inconclusive; . = no result given; ! = not confirmed by another sample; [ ] = another dose, or the depositor's remark. In the library only some 12% were active in any assay of this set; here they are far more common. Calls follow the shape of the dose curve; as a rule, active = well fitted curve in the direction sought with a large enough effect; inconclusive = small, poorly fitted or top-dose-only effect, or another doubt; inactive = no such curve, though single readings can be large; an effect the other way counts as inactive or inconclusive. Potency is read from the fitted curve at half-maximal effect.

SMILES	Sfp PPTase inh	JMJD2A Tudor inh	HP1b chromo inh	BAZ2B block	G9a inh
O=C(O)c1cc(S(=O)(=O)Nc2cccc3ccccc23)c(Cl)cc1Cl	-12.3%	79.4µM*	-12.5%	-38.3%	56.2µM*
O=C(COC(=O)c1ccccc1)Nc1cc(S(=O)(=O)N2CCCCCC2)ccc1Cl	.	9.6%	40.8%	-1.7%	-4.5%[12.7 µM]
O=C(O)c1ccccc1/C=N/n1c(C2CCCCC2)n[nH]c1=S	-11.5%	7.94µM*	-24.7%	-12.0%	22.4µM*
COc1cccc(CNc2ccc3[nH]c(=O)[nH]c3c2)c1OCc1ccccc1	-23.1%	39.8µM*	?	44.7µM*	.
N#Cc1ccc(CN2CC3(CCN(C(=O)c4ccncc4)CC3)C2)cc1	23.6%	.	.	.	-7.1%[12.7 µM]
O=C(CSc1ccc(C(F)(F)F)cc1[N+](=O)[O-])Nc1ccccc1	-3.5%	-18.5%	8.7%	-25.7%	6.7%
COc1ccc(/C=N/Nc2nc(-c3ccc(C)cc3)c(NC(C)=O)s2)cc1	7.9%	56.2µM*	?	?	10µM*
COCC1CCN(C(=O)C2CCC(=O)N(CCc3cccc(F)c3)C2)CC1 (stereo unspecified)	5.4%	-8.1%	20.4%	-12.6%	40.6%
CCN(CC)C(=O)Cn1cc(C(=O)C(=O)NCCCn2ccnc2)c2ccccc21	17.8%	-10.1%	4.1%	-0.1%	-27.7%
Cc1oc(/N=C/c2c(O)ccc3ccccc23)c(C#N)c1C	-20.3%	.	.	.	1.58µM*
COc1ccc(CCNC(=O)Oc2ccccc2)cc1OC	4.3%	-5.4%	52.4%	-12.6%	10.0%
O=C(COC(=O)c1c[nH]c(=O)[nH]c1=O)Nc1ccccc1	25.0%	9.8%	43.0%	-27.7%	-1.0%
COc1ccc(/C=C2\CN(Cc3ccccc3)C/C(=C\c3ccc(OC)cc3)C2=O)cc1	?	?	?	?	17.8µM*
COc1ccc(NCc2ccc([N+](=O)[O-])s2)cc1	-25.0%	56.2µM*	?	50.1µM*	7.94µM*
Cn1c(=O)c2c(nc(Br)n2C/C=N/NC(N)=S)n(C)c1=O	50.1µM*	-10.7%	36.9%	-5.4%	.
CC(C)COc1ccc(C(=O)N(Cc2cccc(F)c2)C2CCS(=O)(=O)C2)cc1 (stereo unspecified)	.	-23.3%	10.6%	-12.0%	-4.5%[59 µM]
O=C(c1c(O)c2ccc(Cl)cc2[nH]c1=O)C1CC1	44.7µM*!	.	.	.	-0.1%[59 µM]
COc1ccc(N2CCN(C(=O)c3cc4c(s3)CCCCC4)CC2)cc1	.	50.1µM*	?	12.6µM*	?
CCc1cc(C(=O)N2CCN(S(=O)(=O)c3ccc(Cl)cc3)CC2)sc1C	.	-9.2%	22.5%	2.8%	-10.8%[12.7 µM]
CC(=O)Nc1ccc(C)cc1-c1nc2ccccc2n(Cc2cccc(Br)c2)c1=O	.	-5.3%	36.3%	1.9%	-50.4%[59 µM]
CC(C)Sc1nc(N2CCOCC2)c2c(c1C#N)CC(C)(C)N(C)C2	-7.9%	11.2µM*	-9.8%	-8.4%	-14.1%[12.7 µM]
C[C@H](CO)N1C[C@H](C)[C@@H](CN(C)Cc2ccncc2)Oc2c(NS(=O)(=O)c3cn(C)cn3)cccc2C1=O	.	-2.9%	43.8%	.	.
COc1ccc(OC)c(NC(=O)C(Cc2ccccc2)NS(=O)(=O)c2ccc3c(c2)CCC(=O)N3)c1 (stereo unspecified)	.	-11.8%	16.3%	-16.9%	6.2%[59 µM]
CCOc1ccc(NC(=O)CN(C)C(=O)CSCc2ccc(C)cc2)cc1OCC	.	-21.6%	17.4%	-10.4%	?
N#Cc1ccsc1NC(=O)COc1ccc(-c2nnco2)cc1	-28.9%	-25.5%	29.2%	-5.2%	39.8µM*
SMILES	Sfp PPTase inh	JMJD2A Tudor inh	HP1b chromo inh	BAZ2B block	G9a inh
O=c1cnc(-c2ccc(Cl)cc2)cn1O	-4.1%	89.1µM*	1.3%	?	2.1%
CC(=O)N1CCN(C(=S)c2ccc(Cl)cc2)CC1	7.08µM*	-6.6%	?	40.8%	25.1µM*
CCOc1ccc(-c2csc(/C(C#N)=C\c3ccc(O)c([N+](=O)[O-])c3)n2)cc1	79.4µM*	22.4µM*	35.5µM*	7.08µM*	?
O=c1[nH]c2ccccc2nc1/C=C(\O)c1cccs1	1.3%	-6.5%	16.7%	7.4%	.
COc1cccc(C2CC(=O)Nc3cc(OC)c(OC)c(OC)c32)c1OC(C)C (stereo unspecified)	.	-22.9%	20.8%	-19.0%	-12.9%[59 µM]
CC(C)CC(=O)N1CCN(Cc2ccccc2[N+](=O)[O-])CC1	56.2µM*	1.26µM*	31.6µM*	25.1µM*	14.1µM*
COc1ccc(/C=C2\COc3ccccc3C2=O)c(OC)c1	-2.4%	0.7%	22.4%	-11.8%	15.9%
Cc1ccc(CC(=O)Nc2ccc3c(c2)N(C)C(=O)c2ccccc2S3)cc1	.	?	?	?	3.98µM*
COc1ccc(S(=O)(=O)Nc2cc(C(=O)NCCCN3CCOCC3)ccc2N2CCOCC2)cc1	8.4%	-22.0%	68.0%	-32.3%	?
COCCCNC(=S)N/N=C/c1cccc(OC)c1O	6.7%	?	17.8%	6.31µM*	.
CCOc1cc(-c2nc(-c3ccccc3)c(-c3cc([N+](=O)[O-])ccc3C)[nH]2)ccc1O	20.2%	?	-29.9%	?	14.1µM*
COc1ccc(CCCc2nnc(SCC(=O)Nc3ccc(C)cc3)o2)cc1	.	-8.7%	32.6%	1.4%	?
CN(CC(=O)Nc1ccc(N2CCOCC2)cc1)C(=O)CCNC(=O)c1ccccc1Cl	.	-3.4%	9.8%	-1.2%	44.7µM*
COc1ccc(/C=C2\CN(Cc3ccccc3)C/C(=C\c3ccc(OC)cc3OC)C2=O)c(OC)c1	?	?	?	25.1µM*	14.1µM*
Cc1ccc2nc(NC(=O)c3ccco3)sc2c1	8.3%	1.5%	21.6%	10.5%	-16.8%
Cc1ccc(NC(=O)CN2C(=O)CCc3ccccc32)cc1C	.	?	-19.1%	79.4µM*	-37.0%[59 µM]
CCCN(CCO)Cc1ccc2ccccc2c1	12.1%	-6.4%	29.1%	6.7%	-11.1%
N#Cc1c(NC(=O)C2CC(c3ccccc3O)=NO2)sc2c1CCC2 (stereo unspecified)	25.1µM*	-17.9%	-18.9%	-6.0%	8.91µM*
CC1CCc2c(nc3ncnn3c2N2CC(C)OC(C)C2)C1 (stereo unspecified)	7.4%	15.5%	27.0%	23.1%	1.1%[2.33 µM]
CCOc1ccc(C=NNc2ccc(S(=O)(=O)Nc3ccccc3C(=O)O)cc2[N+](=O)[O-])cc1	.	22.4µM*	39.8µM*	.	.
Nc1ncnc2n[nH]c(Nc3ccc(F)cc3)c12	17.2%	.	.	.	-7.3%[59 µM]
Cc1cc(NC(=O)COc2ccc(C(C)(C)C)cc2)no1	16.1%	-8.6%	10.2%	-1.5%	-39.0%
NS(=O)(=O)c1ccc(N2N=C(c3ccccc3)CC2c2cccc(F)c2)cc1 (stereo unspecified)	1.8%	35.4%	54.2%	41.0%	67.0%[59 µM]
COc1ccc(-n2c(CNC(=O)COc3ccc(Cl)cc3Cl)n[nH]c2=S)cc1	0.6%	-6.1%	72.6%	0.3%	7.94µM*
